This passage reports inhibition results from ChEMBL document CHEMBL1961873, “Compounds: GSK PKIS; Assays: Nanosyn kinase panel” (2012).

Assay [1] concerns the target Death-associated protein kinase 1 (Homo sapiens) (UniProt P53355). The note with it: at 1 µM.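 Also: each value is a mean inhibition figure.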
Assay [2] has as its target T1, Serine/threonine-protein kinase DCLK2 (Homo sapiens) (UniProt Q8N568).
T1 sequence (whole entry): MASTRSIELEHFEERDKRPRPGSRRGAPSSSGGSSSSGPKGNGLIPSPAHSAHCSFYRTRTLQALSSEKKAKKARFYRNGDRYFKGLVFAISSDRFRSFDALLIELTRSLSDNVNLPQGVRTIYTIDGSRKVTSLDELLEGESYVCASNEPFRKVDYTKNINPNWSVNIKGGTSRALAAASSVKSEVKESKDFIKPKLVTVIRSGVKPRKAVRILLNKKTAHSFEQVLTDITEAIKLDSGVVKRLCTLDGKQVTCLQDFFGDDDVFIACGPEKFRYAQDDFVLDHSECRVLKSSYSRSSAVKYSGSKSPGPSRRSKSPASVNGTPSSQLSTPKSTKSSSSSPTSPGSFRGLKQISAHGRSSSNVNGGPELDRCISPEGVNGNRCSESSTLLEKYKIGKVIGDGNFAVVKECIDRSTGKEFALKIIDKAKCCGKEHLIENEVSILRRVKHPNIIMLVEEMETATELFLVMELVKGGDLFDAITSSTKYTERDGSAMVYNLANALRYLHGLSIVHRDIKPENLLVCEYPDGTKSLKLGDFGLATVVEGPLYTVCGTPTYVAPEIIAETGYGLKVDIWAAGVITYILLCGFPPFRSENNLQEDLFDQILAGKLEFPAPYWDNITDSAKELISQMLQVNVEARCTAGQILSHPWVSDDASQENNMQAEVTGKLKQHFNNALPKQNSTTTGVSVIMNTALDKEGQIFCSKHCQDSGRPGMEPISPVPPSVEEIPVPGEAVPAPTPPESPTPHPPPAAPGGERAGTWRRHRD
Conditions: at 0.1 µM.

The target in assay [3] is T1, Serine/threonine-protein kinase DCLK2 (Homo sapiens). Conditions: at 1 µM.
In assay [4] the target is MAP kinase-activated protein kinase 2 (Homo sapiens) (UniProt P49137). The note with it: at 0.1 µM.
MAP kinase-activated protein kinase 2 (Homo sapiens), sequence (P49137 whole entry, looked up): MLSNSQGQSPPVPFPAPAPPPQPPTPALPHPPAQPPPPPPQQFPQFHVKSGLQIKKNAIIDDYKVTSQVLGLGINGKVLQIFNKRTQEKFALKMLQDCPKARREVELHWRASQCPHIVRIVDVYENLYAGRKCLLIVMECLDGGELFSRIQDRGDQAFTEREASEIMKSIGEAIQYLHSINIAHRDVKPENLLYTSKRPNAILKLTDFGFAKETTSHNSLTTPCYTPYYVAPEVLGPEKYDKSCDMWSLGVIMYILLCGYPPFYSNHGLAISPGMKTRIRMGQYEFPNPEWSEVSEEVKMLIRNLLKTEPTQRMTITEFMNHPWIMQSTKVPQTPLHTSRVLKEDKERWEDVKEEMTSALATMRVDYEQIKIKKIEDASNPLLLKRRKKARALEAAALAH
The target is the same in assay [5]. The note with it: at 1 µM.
In assay [6] the target is MAP kinase-activated protein kinase 3 (Homo sapiens) (UniProt Q16644). The note with it: at 0.1 µM.
MAP kinase-activated protein kinase 3 (Homo sapiens), sequence (Q16644 whole entry, looked up): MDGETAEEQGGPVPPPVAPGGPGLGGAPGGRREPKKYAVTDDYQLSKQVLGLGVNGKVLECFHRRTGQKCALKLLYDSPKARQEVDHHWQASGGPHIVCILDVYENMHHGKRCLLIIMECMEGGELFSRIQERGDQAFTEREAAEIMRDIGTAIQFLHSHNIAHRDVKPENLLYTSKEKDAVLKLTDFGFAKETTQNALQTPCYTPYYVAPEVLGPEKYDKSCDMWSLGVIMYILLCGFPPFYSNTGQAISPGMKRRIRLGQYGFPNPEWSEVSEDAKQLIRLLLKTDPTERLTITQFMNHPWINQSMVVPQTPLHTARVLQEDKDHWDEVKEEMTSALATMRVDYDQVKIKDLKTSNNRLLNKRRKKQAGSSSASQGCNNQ
For assay [7] the target is unchanged. The note with it: at 1 µM.
For assay [8], the target named is Serine/threonine-protein kinase MARK1 (Homo sapiens) (UniProt Q9P0L2). The note with it: at 0.1 µM.
The target is the same in assay [9]. The note with it: at 1 µM.
Assay [10] has as its target MAP/microtubule affinity-regulating kinase 3 (Homo sapiens) (UniProt P27448). Conditions: at 0.1 µM.
For assay [11] the target is unchanged. The note with it: at 1 µM.
The target of assay [12] is T2, MAP/microtubule affinity-regulating kinase 4 (Homo sapiens) (UniProt Q96L34).
T2 sequence (whole entry): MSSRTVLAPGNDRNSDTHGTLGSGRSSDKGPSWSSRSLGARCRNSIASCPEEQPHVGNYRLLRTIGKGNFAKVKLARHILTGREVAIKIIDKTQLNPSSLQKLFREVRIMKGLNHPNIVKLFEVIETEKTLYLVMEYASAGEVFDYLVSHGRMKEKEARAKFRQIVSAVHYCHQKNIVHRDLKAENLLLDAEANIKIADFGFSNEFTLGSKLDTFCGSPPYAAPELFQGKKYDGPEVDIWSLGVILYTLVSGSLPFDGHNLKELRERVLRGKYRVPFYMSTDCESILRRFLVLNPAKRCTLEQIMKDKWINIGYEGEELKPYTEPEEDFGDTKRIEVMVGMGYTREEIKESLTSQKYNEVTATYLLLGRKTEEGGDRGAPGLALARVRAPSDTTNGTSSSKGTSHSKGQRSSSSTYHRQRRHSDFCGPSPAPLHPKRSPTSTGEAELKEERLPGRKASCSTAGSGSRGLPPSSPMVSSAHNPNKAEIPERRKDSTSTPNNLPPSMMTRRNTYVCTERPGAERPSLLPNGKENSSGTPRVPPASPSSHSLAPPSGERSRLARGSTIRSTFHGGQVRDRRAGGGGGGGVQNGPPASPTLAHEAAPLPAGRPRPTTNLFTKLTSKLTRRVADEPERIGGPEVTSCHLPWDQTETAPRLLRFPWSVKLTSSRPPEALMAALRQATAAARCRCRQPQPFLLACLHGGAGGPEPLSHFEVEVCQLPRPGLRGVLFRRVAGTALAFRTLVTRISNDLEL
Conditions: at 0.1 µM.

The target of assay [13] is T2, MAP/microtubule affinity-regulating kinase 4 (Homo sapiens). The note with it: at 1 µM.
Assay [14] deals with Maternal embryonic leucine zipper kinase (Homo sapiens) (UniProt Q14680). Conditions: at 0.1 µM.
Maternal embryonic leucine zipper kinase (Homo sapiens), sequence (Q14680 whole entry, looked up): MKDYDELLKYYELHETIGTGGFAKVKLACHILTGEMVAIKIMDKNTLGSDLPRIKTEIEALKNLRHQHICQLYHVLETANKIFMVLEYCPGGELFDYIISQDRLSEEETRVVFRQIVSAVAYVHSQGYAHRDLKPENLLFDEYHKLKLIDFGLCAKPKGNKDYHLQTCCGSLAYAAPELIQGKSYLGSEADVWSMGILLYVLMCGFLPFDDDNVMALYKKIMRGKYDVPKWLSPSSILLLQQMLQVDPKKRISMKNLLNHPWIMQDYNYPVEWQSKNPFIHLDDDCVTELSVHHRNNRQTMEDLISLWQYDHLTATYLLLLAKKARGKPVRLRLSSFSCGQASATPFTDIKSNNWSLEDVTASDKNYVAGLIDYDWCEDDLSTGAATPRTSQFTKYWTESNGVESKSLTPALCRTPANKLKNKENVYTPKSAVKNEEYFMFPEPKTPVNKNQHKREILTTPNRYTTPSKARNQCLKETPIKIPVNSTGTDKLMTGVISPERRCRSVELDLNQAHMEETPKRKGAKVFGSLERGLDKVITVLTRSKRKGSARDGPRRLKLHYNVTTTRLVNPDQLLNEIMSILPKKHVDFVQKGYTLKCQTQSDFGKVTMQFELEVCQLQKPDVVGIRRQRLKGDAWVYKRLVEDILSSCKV
The target is the same in assay [15]. The note with it: at 1 µM.
In assay [16] the target is MAP kinase-interacting serine/threonine-protein kinase 1 (Homo sapiens) (UniProt Q9BUB5). Conditions: at 0.1 µM.
The target is the same in assay [17]. Conditions: at 1 µM.
The target of assay [18] is MAP kinase-interacting serine/threonine-protein kinase 2 (Homo sapiens) (UniProt Q9HBH9). The note with it: at 0.1 µM.
MAP kinase-interacting serine/threonine-protein kinase 2 (Homo sapiens), sequence (Q9HBH9 whole entry, looked up): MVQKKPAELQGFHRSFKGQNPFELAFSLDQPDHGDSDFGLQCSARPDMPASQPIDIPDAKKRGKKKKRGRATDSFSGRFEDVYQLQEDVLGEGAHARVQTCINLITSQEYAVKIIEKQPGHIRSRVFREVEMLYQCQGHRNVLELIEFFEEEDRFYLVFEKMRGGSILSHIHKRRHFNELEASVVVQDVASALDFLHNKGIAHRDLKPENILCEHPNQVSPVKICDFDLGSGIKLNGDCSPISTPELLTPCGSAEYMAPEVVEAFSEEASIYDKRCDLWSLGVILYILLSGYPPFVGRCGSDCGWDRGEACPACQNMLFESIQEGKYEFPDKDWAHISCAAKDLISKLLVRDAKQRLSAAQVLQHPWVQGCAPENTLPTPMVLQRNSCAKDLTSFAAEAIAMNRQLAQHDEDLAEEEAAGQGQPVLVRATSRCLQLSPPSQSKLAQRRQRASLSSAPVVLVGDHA
Assay [19] shares this target. The note with it: at 1 µM.
Assay [20] deals with Serine/threonine-protein kinase MARK2 (Homo sapiens) (UniProt Q7KZI7). The note with it: at 0.1 µM.
Serine/threonine-protein kinase MARK2 (Homo sapiens), sequence (Q7KZI7 whole entry): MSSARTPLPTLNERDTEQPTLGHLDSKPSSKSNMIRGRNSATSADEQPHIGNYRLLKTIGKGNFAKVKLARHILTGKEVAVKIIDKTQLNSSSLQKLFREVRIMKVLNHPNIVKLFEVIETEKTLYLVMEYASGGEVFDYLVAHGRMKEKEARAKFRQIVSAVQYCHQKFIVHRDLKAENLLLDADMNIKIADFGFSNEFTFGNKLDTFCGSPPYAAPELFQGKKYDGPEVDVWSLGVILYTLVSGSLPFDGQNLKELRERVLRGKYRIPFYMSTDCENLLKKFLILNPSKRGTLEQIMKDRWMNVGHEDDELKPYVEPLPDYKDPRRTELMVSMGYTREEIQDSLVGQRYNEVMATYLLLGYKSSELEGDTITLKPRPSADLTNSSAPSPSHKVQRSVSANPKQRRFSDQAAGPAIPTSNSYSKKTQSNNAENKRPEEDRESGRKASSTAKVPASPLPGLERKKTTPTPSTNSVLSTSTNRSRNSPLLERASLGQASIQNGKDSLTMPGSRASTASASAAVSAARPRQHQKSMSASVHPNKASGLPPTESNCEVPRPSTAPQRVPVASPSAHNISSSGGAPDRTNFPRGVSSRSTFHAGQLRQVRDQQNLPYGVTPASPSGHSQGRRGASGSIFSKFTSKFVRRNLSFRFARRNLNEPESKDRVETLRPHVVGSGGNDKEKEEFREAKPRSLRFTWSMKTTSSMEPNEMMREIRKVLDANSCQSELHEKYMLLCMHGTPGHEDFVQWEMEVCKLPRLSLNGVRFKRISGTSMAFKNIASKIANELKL

MAP/microtubule affinity-regulating kinase 3 (Homo sapiens), sequence (P27448 whole entry, looked up): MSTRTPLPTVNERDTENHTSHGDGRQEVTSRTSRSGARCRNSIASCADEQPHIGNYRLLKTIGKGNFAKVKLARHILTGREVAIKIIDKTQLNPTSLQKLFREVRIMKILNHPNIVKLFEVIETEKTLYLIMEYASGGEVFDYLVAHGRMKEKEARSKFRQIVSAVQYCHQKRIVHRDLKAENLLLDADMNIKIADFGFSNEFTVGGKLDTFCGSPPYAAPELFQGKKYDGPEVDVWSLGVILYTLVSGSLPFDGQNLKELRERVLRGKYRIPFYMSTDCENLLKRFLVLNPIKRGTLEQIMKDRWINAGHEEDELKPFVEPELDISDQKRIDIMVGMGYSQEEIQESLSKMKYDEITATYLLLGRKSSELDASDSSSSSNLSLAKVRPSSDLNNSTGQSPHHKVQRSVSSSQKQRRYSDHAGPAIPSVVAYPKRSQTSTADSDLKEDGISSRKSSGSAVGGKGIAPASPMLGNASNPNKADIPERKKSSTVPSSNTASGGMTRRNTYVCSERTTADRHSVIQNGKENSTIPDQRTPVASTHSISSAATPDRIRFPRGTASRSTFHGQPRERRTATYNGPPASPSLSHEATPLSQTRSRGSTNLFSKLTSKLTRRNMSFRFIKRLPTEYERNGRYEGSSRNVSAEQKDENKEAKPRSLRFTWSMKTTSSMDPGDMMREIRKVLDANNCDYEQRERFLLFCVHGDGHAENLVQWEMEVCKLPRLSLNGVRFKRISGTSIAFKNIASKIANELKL
Death-associated protein kinase 1 (Homo sapiens), sequence (P53355 whole entry, looked up): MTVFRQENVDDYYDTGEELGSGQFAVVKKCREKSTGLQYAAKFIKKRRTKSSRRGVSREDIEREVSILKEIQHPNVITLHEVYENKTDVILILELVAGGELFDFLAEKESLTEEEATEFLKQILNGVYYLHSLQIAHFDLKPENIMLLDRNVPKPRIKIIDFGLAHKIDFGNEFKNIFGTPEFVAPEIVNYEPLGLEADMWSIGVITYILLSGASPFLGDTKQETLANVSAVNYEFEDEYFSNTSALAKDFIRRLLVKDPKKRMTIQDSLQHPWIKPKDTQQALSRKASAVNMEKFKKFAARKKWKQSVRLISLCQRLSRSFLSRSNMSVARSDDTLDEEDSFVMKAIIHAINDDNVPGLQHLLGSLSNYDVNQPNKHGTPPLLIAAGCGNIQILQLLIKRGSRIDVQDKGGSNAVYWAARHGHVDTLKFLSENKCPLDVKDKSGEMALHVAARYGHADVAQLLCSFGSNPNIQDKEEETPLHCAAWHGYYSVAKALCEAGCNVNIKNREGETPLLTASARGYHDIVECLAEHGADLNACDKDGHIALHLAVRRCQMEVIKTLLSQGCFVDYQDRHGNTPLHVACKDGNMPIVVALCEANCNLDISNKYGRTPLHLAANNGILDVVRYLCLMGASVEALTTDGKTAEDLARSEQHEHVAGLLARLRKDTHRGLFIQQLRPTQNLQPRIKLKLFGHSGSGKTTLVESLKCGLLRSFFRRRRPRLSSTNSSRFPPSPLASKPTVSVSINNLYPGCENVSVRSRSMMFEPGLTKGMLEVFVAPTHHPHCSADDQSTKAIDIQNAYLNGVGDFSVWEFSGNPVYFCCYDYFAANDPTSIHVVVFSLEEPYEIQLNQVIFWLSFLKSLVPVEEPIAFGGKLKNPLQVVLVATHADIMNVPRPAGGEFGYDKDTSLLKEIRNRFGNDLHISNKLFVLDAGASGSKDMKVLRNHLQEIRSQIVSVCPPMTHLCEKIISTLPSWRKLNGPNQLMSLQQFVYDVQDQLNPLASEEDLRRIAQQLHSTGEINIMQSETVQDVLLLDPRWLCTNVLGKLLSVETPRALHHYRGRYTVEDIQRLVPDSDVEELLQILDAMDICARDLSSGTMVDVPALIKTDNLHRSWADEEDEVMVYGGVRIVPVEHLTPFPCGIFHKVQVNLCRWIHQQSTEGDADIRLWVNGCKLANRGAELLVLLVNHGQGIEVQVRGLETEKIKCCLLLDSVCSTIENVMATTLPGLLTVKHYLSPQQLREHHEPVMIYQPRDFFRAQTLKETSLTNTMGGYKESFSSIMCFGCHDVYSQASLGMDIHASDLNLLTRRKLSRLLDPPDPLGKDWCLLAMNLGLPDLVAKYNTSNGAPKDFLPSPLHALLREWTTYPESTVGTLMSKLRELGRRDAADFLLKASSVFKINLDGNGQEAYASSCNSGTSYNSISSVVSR

One may read the inhibition as the drop in the measured response relative to a control, in per cent. With `NC(=O)Cc1ccccc1Oc1nccc(-c2c(-c3ccc(F)cc3)ncn2C2CCNCC2)n1`, the inhibition in assay [1] came to 4.92%; in [2], 0.97%; in assay [3], 0.45%; in assay [4], 0.74%; in [5], 0.89%; in assay [6], 13.4%. For the same molecule, the inhibition in assay [7] was 28.7%; in assay [8], 2.13%; in assay [9], 4.3%; in assay [10], 9.03%; in assay [11] it was 5.15%; in [12], 1.54%. Further, the inhibition in assay [13] worked out at 1.97%; in assay [14] it was 1.5%; in [15] it was 5.18%; in assay [16], 1.93%; in assay [17], 1.72%; in assay [18], 0.62%. In addition, the inhibition turned out to be 0.77% in assay [19] and 1.48% in assay [20].

With `Fc1ccc(-c2ncn(C3CCNCC3)c2-c2ccnc(Oc3ccc(Oc4ccccc4)cc3)n2)cc1`, the inhibition in assay [1] was 13.2%; in [2] it was -0.37%; in [3], 2.31%; in assay [4], 5.15%; in assay [5], 7.84%; in assay [6] it was 37.5%. For the same molecule, the inhibition in assay [7] turned out to be 46.2%; in assay [8], 2.1%; in [9], 4.13%; in [10], 2.76%; in assay [11] it was 2.05%; in assay [12] it was 0.75%. Also, the inhibition in assay [13] worked out at 2.59%; in [14], 6.35%; in [15], 11.1%; in [16], 1.1%; in [17] it was 1.53%; in assay [18], 0.72%. For the same molecule, the inhibition in [19] is 1.76%; in assay [20], 2.71%.

As to `O=C(Nc1n[nH]c2nc(-c3ccco3)ccc12)C1CC1`, the inhibition in assay [1] is 8.47%; in [2] it was -5.65%; in assay [3], -0.3%; in assay [4] it was 3.08%; in assay [5], 2.89%; in [6], 7.07%. Also, the inhibition in assay [7] is 7.18%; in [8], -0.31%; in assay [9] it was 0.25%; in assay [10] it was 3.27%; in assay [11] it was 1.53%; in assay [12], 0.31%. The inhibition worked out at 0.56% in assay [13]; 2.23% in assay [14]; 2.05% in assay [15]; 1.89% in [16]; 9.62% in assay [17]; 0.06% in [18]. For the same molecule, the inhibition in assay [19] came out at 4.01%; in assay [20], 0.19%.

Regarding `Fc1ccc(-c2ncn(CCCN3CCOCC3)c2-c2ccncc2)cc1`, the inhibition in assay [1] was 2.3%; in assay [2], -1.56%; in [3], 5.36%; in assay [4] it was -0.27%; in assay [5], -0.32%; in assay [6], 3.13%. Further, the inhibition in assay [7] was found to be 14.5%; in assay [8], 0.51%; in [9], 0.81%; in assay [10] it was 2.21%; in [11] it was 22%; in assay [12] it was 0.52%. Further, the inhibition is 0.72% in [13]; -0.32% in assay [14]; -0.03% in assay [15]; -0.96% in assay [16]; 0.15% in assay [17]; -1.39% in assay [18]. Besides, the inhibition in assay [19] was -0.24%; in assay [20] it was -1.95%.

Regarding `CCc1ccc(Oc2nccc(-c3c(-c4ccc(F)cc4)ncn3C3CCNCC3)n2)cc1`, the inhibition in assay [1] was 4.64%; in [2], -0.57%; in assay [3] it was 1.55%; in [4], 1.96%; in [5], 3.67%; in assay [6], 36.5%. Besides, the inhibition is 37.5% in assay [7]; 3.13% in assay [8]; 7.96% in assay [9]; 3.13% in assay [10]; 7.86% in [11]; 2.89% in [12]. In addition, the inhibition in assay [13] was determined as 4.67%; in assay [14], 6.32%; in assay [15], 5.64%; in [16], 2.17%; in [17] it was 4.48%; in assay [18] it was 3.36%. The inhibition in assay [19] worked out at 3.52%; in assay [20], 1.93%.
